CYP2C19 act – activators of human cytochrome P450 2C19; P33261; activation factor at 5 µM; 96,000 tested, under 10 active; recombinant CYP2C19, luciferin-H EGE luminescence; hits give high values; 0 = fully inhibited enzyme, 1 = untreated enzyme;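 active = activation factor of at least 2 at 5 µM in the primary screen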
CYP2C9 inhib – inhibitors of human CYP2C9 | P11712 | CYP2C9 Supersomes, luciferin-H conversion, luminescence | inhibition, % at 5 µM | 20% of 96,000 active | AID 777;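 active = blocking of liver enzyme CYP2C9 beyond about 50% at 5 µM, limit read from the data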
CYP2C19 inhib – blocks human cytochrome P450 2C19 | CYP2C19 Supersomes, luciferin-H EGE luminescence, 30 min | AID 778 | inhibition, % at 5 µM | P33261 | 21% of 96,000 active;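 active = CYP2C19 inhibition above a set limit at 5 µM in the primary screen, cut at about 50% in these data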
CYP2C9 activ – increases human cytochrome P450 2C9 activity. AID 1024. recombinant CYP2C9, luciferin-H conversion, luminescence; hits give high values; factor 1 = untreated enzyme, 0 = blocked. P11712. activation factor at 5 µM. 1.4% of 96,000 active;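 active = activation factor of 2 or more for CYP2C9 at a 5 µM dose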
Cav3 T inh – human Cav3.2 channel inhibition, primary screen; O95180; 4% of 100,000 active; Cav3.2-expressing cells, Fluo-4 calcium fluorescence FDSS; hits give low values; B-score at 10 µM; AID 449739;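 active = single-dose well whose peak fluorescence ratio is a statistical outlier from its plate by either plate-standardised score or position-corrected B-score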
Target sequence (O95180 whole entry, looked up): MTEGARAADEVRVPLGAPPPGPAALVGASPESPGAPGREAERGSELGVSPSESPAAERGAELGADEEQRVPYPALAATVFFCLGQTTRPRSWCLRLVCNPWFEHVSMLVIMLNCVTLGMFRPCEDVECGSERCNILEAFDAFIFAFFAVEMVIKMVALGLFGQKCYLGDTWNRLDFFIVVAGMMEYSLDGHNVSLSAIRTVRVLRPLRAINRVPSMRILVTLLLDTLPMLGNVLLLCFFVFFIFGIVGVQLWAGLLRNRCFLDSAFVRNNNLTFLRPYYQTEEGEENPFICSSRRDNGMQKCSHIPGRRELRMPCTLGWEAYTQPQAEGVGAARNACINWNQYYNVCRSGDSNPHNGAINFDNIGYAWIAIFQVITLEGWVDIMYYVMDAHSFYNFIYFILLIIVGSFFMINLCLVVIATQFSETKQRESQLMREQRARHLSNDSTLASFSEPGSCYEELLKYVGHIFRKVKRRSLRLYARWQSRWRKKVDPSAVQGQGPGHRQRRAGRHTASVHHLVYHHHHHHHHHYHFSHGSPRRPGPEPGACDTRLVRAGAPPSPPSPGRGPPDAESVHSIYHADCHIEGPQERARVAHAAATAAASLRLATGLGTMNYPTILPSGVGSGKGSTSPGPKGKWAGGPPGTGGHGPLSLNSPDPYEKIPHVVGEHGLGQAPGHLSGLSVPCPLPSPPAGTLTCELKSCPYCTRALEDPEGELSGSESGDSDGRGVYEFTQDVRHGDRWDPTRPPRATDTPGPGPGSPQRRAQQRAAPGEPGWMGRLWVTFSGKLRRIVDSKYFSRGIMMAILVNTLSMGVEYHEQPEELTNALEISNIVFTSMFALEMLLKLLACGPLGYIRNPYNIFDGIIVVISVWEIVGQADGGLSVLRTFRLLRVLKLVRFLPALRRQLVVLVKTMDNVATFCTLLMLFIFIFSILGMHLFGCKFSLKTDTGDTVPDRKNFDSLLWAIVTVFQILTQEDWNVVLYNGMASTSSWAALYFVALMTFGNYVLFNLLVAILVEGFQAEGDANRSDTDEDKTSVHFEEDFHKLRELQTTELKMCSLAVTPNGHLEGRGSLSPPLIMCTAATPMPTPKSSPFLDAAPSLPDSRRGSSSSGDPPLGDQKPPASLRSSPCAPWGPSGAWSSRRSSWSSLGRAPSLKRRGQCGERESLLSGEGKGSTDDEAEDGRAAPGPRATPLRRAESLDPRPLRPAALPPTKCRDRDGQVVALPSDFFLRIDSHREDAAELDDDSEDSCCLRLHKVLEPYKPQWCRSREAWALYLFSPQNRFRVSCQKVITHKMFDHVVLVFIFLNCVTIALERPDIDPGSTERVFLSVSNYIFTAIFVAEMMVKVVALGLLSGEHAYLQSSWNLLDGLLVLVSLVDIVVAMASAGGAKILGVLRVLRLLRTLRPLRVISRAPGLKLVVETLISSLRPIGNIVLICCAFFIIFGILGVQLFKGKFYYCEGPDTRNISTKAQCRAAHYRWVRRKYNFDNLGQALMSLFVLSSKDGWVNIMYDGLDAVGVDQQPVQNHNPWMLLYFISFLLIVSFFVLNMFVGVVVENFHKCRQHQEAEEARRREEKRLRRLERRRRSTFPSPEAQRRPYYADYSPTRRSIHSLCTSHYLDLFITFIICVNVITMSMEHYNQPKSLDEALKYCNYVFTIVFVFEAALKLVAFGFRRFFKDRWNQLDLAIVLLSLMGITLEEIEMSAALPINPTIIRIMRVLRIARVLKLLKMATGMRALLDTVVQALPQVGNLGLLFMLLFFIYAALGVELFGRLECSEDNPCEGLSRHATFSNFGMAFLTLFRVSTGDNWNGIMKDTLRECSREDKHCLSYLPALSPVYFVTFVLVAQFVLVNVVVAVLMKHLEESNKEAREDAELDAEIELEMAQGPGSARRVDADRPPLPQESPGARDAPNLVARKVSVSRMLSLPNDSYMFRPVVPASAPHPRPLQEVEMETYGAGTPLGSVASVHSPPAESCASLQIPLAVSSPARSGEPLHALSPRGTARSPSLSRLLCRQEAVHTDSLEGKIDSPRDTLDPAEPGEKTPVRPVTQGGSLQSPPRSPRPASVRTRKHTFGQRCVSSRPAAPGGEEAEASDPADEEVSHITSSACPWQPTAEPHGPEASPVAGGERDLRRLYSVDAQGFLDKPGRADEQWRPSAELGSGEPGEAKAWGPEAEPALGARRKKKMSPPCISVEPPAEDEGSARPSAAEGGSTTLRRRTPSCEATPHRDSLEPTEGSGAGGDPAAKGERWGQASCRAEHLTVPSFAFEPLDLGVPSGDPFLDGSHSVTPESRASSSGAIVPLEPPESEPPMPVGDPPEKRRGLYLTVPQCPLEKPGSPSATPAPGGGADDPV
Hits are given with their value; 0 = inactive; - = not tested or not shown. Hits are enriched below; roughly 27% of the tested compounds scored in any of these assays.

SMILES	CYP2C19 act	CYP2C9 inhib	CYP2C19 inhib	CYP2C9 activ	Cav3 T inh
OC(COCC1COc2ccccc2O1)CN1CCN(c2ccccn2)CC1 (stereo not given)	0	0	0	0	0
COC(=O)C1=C(C)N=C2SC(C)C(=O)N2C1c1cccc(F)c1 (stereo not given)	0	0	0	0	-4.6
COc1ccccc1-n1cnc(N)c1C(=O)c1ccccc1	0	0	0	0	0
Cc1cccc(-n2nnc3cnn(C)c3c2=O)c1	0	0	0	0	0
Clc1ccc(CN(CC2CCCO2)C(c2cccs2)c2nnnn2C2CCCC2)cc1 (stereo not given)	0	0	0	0	-8.09
COc1ccc(NS(=O)(=O)c2ccc(S(=O)(=O)N3CCCC3)cc2)cc1	0	68.7	0	0	0
CC(C)c1ccc(S(=O)(=O)N2CCN(CCC(=O)Nc3ccc(N(C)C)cc3)CC2)cc1	0	0	0	0	0
C[C@@H]1NC(=O)c2cc([N+](=O)[O-])cc(I)c2NCCCC[C@@H](C(N)=O)NC(=O)[C@H](CCC(=O)O)NC1=O	-	-	-	-	0
CCOC(=O)c1ccccc1NC(=O)CN(c1ccccc1)S(=O)(=O)N(C)C	0	94	86	0	0
CCc1nc2cc(Cl)c(Cl)cc2[nH]1	0	0	59.3	0	0
Cc1nc(NCC2CCCO2)nc2c1C(=O)CC(C)(C)C2 (stereo not given)	0	0	0	0	0
COC(=O)c1[nH]c2ccccc2c1NC(=O)CN1CCN(c2cccc(OC)c2)C(C)C1 (stereo not given)	0	0	0	0	0
N#Cc1cccc(NC(=O)CSc2ccccc2)c1	0	0	0	0	0
O=C(CC(c1ccccc1)c1ccccc1O)NCCN1CCOCC1 (stereo not given)	0	0	54	0	0
Cc1cccc(NC(=O)CCc2c(C)nc3ncnn3c2C)n1	0	0	0	0	0
CCSc1nc2ccc(OC)cc2cc1C#N	-	-	-	-	0
CCN(CC)S(=O)(=O)c1ccc(C(=O)N2CCCCC2)cc1	0	70	0	0	0
COC(=O)c1ccc(CON2C(=O)c3ccccc3C2=O)cc1	0	0	0	0	0
CC(C)(C)NC(=O)c1ccc2c(c1)N(CC(=O)N1CCN(c3ccc(F)cc3)CC1)C(=O)C(C)(C)O2	0	59.5	79.1	0	0
Cc1ccc(S(=O)(=O)N2CCN(S(=O)(=O)N3CCOCC3)CC2)c(C)c1	0	0	0	0	0
c1ccc2c(c1)ncn2Cc1nnc2sc(-c3ccncc3)nn12	0	0	78	0	0
CC1CN(C)C(c2ccccc2)C(C)C12NC(=O)NC2=O (stereo not given)	0	0	0	0	0
COc1ccc(-n2nnc3c(=O)n(Cc4cc(C)ccc4C)cnc32)cc1	0	72	0	0	0
COc1ccccc1CNC(=O)C(C)NS(=O)(=O)c1ccccc1 (stereo not given)	0	0	0	0	0
CCOC(=O)C(C)c1nn(C)c(=O)c2ccccc12 (stereo not given)	0	0	67	0	0
SMILES	CYP2C19 act	CYP2C9 inhib	CYP2C19 inhib	CYP2C9 activ	Cav3 T inh
COc1ccc2c(c1)CCc1c(C(=O)N3CCCc4ccccc43)noc1-2	0	75.0	90.1	0	0
Cc1nc2ccccc2c(=O)n1NC(=O)c1ccc(F)cc1Cl	0	81.1	0	0	0
CC(C)[C@@H]1NC(=O)c2cc([N+](=O)[O-])cc(I)c2NCCCC[C@@H](C(=O)NC(CC(=O)O)C(N)=O)NC(=O)[C@H](CO)NC1=O (stereo not given in full)	-	-	-	-	0
Cc1cc(C(=O)N/N=C/c2ccccc2Br)no1	0	0	0	0	0
O=C1Nc2ccc(S(=O)(=O)N3CCCCCC3)c3cccc1c23	0	0	79.1	0	0
COc1ccc(-c2csc(-n3ncc(-c4cccs4)c3N)n2)cc1	0	0	0	0	0
c1ccc(-n2nnnc2SCc2ccccn2)cc1	0	0	88	0	0
COC(=O)CN(c1ccc(OC)cc1)S(=O)(=O)c1ccc(OC)c(OC)c1	0	0	94.0	0	0
CCn1c(Cc2cccs2)nnc1SCC(=O)Nc1ccc(OC)c(OC)c1	0	0	0	0	0
O=C(c1ccco1)N1CCN(c2ncnc3c2[nH]c2ccc(Br)cc23)CC1	0	90	96	0	-
Cc1cccc(C)c1OCC(=O)Nn1c(C)nc2ccccc2c1=O	0	63.9	0	0	0
CCOc1ncccc1C(=O)OCC(=O)NCCc1ccc(OC)cc1	0	58	81	0	0
COc1ccc(Cl)cc1N(CC(=O)Nc1ccc2c(c1)OCCO2)S(C)(=O)=O	0	69.0	76.2	0	0
O=C(O)C(Oc1ccc2c3c(c(=O)oc2c1)CCC3)c1ccccc1 (stereo not given)	0	0	0	0	0
c1ccc(Cc2nnc(-c3ccccc3)o2)cc1	0	0	52	0	-5.5
Cc1ccc(CC(=O)OCCNC(=O)c2cccnc2)cc1	0	0	0	0	0
CCn1c(=O)c(C(=O)Nc2nc3ccccc3[nH]2)c(O)c2ccccc21	0	0	0	0	0
COc1ccnc(NCc2cccc(C(F)(F)F)c2)c1C#N	0	0	54	0	0
COc1ccccc1N/C(=N/c1nc(C)cc(C)n1)NC(C)=O	0	0	0	0	0
CCOC(=O)C1CCN(C(=O)CCc2c(C)nc3cc(-c4ccccc4)nn3c2C)CC1	0	0	0	0	0
COc1ccc(C2NC(=O)c3sc(=S)n(-c4ccccc4)c3N2)cc1 (stereo not given)	0	0	0	0	-8.4
COc1ccccc1NC(=O)C1=C(C)NC(SCC(=O)c2ccc(C)cc2)=C(C#N)C1c1ccco1 (stereo not given)	0	89.9	84.2	0	-
CCOC(=O)c1c(C)c(C(=O)NC(C)COC)c(C)n1CC (stereo not given)	0	0	0	0	0
O=C(NCCCN1CCCC1=O)c1cc(NS(=O)(=O)c2ccc(F)cc2)cc(NS(=O)(=O)c2ccc(F)cc2)c1	0	0	0	0	0
Cn1c(SCC(=O)N2CCOCC2)nnc1-c1cccc(NC(=O)c2ccccc2)c1	0	0	0	0	0
SMILES	CYP2C19 act	CYP2C9 inhib	CYP2C19 inhib	CYP2C9 activ	Cav3 T inh
COc1ccccc1N1CCN(C(c2ccccc2)c2nnnn2CCc2ccccc2)CC1 (stereo not given)	-	-	-	-	0
C=CCOc1ccc(Br)cc1/C=N/O	0	0	0	0	-3.89
CC(=O)n1cc(-c2ccncc2)c2ccccc21	0	79	80	0	0
COc1ccc(/C=N/c2oc(-c3ccccc3)cc2C#N)cc1	0	0	0	0	0
CC(C)(C)OC(=O)N1CC(O)CC1C(=O)OCC(=O)c1ccc(Cl)cc1 (stereo not given)	0	0	55	0	0
CC(C)(C)C1(c2ccccc2)NC(=O)N(CC(=O)N2CCOCC2)C1=O (stereo not given)	0	0	0	0	0
CCCc1nc(N2CCCC2)c(C#N)c2c1CCCC2	0	73.4	0	0	0
O/N=C1\CCCc2oc3c(c21)CCCC3	0	0	0	0	0
COc1ccc([C@H]2/C=C\CN(S(=O)(=O)c3ccc(C)cc3)[C@@H](C)C(=O)N2Cc2ccc(F)cc2)cc1	-	-	-	-	0

From PubChem
